Laboratory results from PubChem BioAssay (EPA / NIEHS).
Where “and” joins values, the source holds several entries; their conditions need not be identical. Equal entries are not always repeated. Records with an inconclusive call do not appear. The source holds several records for some structures; these can differ, active in one and inactive in another. Calls of active or inactive are those of the source. How the source made its calls: active means hit-call score of the fitted dose curve at least 0.9, where 1 is the maximum; inconclusive means response in the unintended direction; inactive means score below 0.9.

target: Peroxisome proliferator-activated receptor gamma (Homo sapiens) (UniProt P37231); test: ATG_hPPARg_XSP2: Attagene TRANS-FACTORIAL Multi-Species (XSP2) HepG2 Assay for human Peroxisome Proliferator-activated Receptor gamma (PPARg) (AID 2283829);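 further: actives raise reporter mRNA above DMSO so AC50 reflects PPARg activation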
Summary of the method: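 Human HepG2 cells carried transiently transfected Gal4 reporter units and were treated with chemical for 24 h alongside androgen-receptor stimulants (3 nM 6-alpha-fluorotestosterone, 1.5 nM norgestrel). Reporter transcripts were detected by RT-PCR with capillary electrophoresis, analysed in the positive direction against DMSO.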

Chain of Peroxisome proliferator-activated receptor gamma (Homo sapiens) (P37231 whole entry, looked up, the tested form may be a part): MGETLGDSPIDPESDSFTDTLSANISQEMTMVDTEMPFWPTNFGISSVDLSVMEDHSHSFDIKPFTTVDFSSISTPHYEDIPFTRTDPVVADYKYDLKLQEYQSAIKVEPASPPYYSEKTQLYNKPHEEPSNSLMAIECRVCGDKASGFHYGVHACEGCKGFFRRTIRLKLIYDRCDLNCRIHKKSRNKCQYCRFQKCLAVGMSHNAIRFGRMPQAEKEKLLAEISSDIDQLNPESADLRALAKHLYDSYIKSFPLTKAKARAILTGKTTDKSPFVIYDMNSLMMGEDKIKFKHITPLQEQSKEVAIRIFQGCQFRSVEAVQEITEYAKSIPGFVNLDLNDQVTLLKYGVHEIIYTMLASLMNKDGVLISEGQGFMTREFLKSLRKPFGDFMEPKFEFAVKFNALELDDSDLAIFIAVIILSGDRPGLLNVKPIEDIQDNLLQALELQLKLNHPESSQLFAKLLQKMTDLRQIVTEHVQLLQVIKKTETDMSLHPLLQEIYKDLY

**Q.** How did the outcome turn out when `O=S1OCC2C(CO1)C1(Cl)C(Cl)=C(Cl)C2(Cl)C1(Cl)Cl` (stereo not drawn) was run?
**A.** inactive

**Q.** `O=S(=O)(O)C(F)(F)C(F)(F)C(F)(F)C(F)(F)C(F)(F)C(F)(F)C(F)(F)C(F)(F)F` was tested. Which AC50 did it give?
**A.** 119 µM (active)

**Q.** For `CCCN(CCOc1c(Cl)cc(Cl)cc1Cl)C(=O)n1ccnc1`, which AC50 is on record?
**A.** 16.6 µM (active)

**Q.** Which AC50 does the source give for `Oc1cc(Cl)ccc1Oc1ccc(Cl)cc1Cl` here?
**A.** 11.1 µM (active)

**Q.** Which AC50 does the source give for `Oc1ccc(Cl)cc1Cc1ccccc1` here?
**A.** 10 µM (active)

**Q.** For `CC(C)(C)C(O)/C(=C\c1ccc(Cl)cc1Cl)n1cncn1` (stereo not drawn), which AC50 is on record?
**A.** 46.7 µM (active) and 47.6 µM (active)

**Q.** `CCCN(CCC)c1c([N+](=O)[O-])cc(C(F)(F)F)cc1[N+](=O)[O-]` was tested. Which outcome did it give?
**A.** inactive

**Q.** With `COP(=S)(OC)Oc1ccc(SC)c(C)c1` as the molecule, how does the AC50 read?
**A.** 34.2 µM (active)

**Q.** Which AC50 does the source give for `CCOCN(C(=O)CCl)c1c(C)cccc1CC` here?
**A.** 1.01 µM (active)

**Q.** `CC1(C)C(C=C(Cl)Cl)C1C(=O)OC(C#N)c1ccc(F)c(Oc2ccccc2)c1` (stereo not drawn) was tested. Which AC50 did it give?
**A.** 20.5 µM (active)

**Q.** Which results are given for `COP(=S)(OC)Oc1ccc([N+](=O)[O-])cc1`?
**A.** AC50: 27.7 µM (active); outcome: inactive

target: mouse Peroxisome Proliferator-activated Receptor gamma (PPARg), Pparg (gene 19016) (UniProt P37238); test: ATG_mPPARg_XSP2: Attagene TRANS-FACTORIAL Multi-Species (XSP2) HepG2 Assay for mouse Peroxisome Proliferator-activated Receptor gamma (PPARg) (AID 2283830);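 further: hits are gains in reporter mRNA above DMSO so AC50 marks activation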
Summary of the method: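 Multiplexed TRANS reporter readout: after 24 h chemical exposure of transfected HepG2 cells (with 3 nM 6-alpha-fluorotestosterone, 1.5 nM norgestrel present), RNA reverse-transcribed, amplified, 6-FAM-labelled and resolved by capillary electrophoresis; mouse PPARg-Gal4 induction scored against DMSO.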

Chain of mouse Peroxisome Proliferator-activated Receptor gamma (PPARg), Pparg (gene 19016) (P37238 whole entry, looked up, the tested form may be a part): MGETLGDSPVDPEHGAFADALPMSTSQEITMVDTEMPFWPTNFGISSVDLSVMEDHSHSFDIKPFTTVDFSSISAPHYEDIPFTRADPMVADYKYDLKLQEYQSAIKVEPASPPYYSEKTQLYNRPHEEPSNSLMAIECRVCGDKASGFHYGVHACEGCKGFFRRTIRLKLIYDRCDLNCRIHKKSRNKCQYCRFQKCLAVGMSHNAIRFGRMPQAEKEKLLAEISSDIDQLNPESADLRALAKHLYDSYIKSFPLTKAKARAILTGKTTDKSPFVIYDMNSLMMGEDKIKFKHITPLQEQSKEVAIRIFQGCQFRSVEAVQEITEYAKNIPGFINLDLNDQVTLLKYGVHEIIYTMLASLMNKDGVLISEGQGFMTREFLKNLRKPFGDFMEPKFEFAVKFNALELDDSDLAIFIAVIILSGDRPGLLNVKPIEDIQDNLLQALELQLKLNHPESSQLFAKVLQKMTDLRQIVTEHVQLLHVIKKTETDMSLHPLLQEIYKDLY

**Q.** Which AC50 does the source give for `O=S(=O)(O)C(F)(F)C(F)(F)C(F)(F)C(F)(F)C(F)(F)C(F)(F)C(F)(F)C(F)(F)F` here?
**A.** 145 µM (active)

**Q.** With `CCCN(CCOc1c(Cl)cc(Cl)cc1Cl)C(=O)n1ccnc1` as the molecule, how does the AC50 read?
**A.** 20.4 µM (active)

**Q.** For `Oc1cc(Cl)ccc1Oc1ccc(Cl)cc1Cl`, which AC50 is on record?
**A.** 15 µM (active)

**Q.** Which outcome does the source give for `Oc1ccc(Cl)cc1Cc1ccccc1` here?
**A.** inactive

**Q.** For `CC(C)(C)C(O)/C(=C\c1ccc(Cl)cc1Cl)n1cncn1` (stereo not drawn), which AC50 is on record?
**A.** 33.4 µM (active) and 20.8 µM (active)

**Q.** For `CCCN(CCC)c1c([N+](=O)[O-])cc(C(F)(F)F)cc1[N+](=O)[O-]`, which outcome is on record?
**A.** inactive

**Q.** With `COP(=S)(OC)Oc1ccc(SC)c(C)c1` as the molecule, how does the AC50 read?
**A.** 35.8 µM (active)

**Q.** `CCOCN(C(=O)CCl)c1c(C)cccc1CC` was tested. Which AC50 did it give?
**A.** 2.14 µM (active)

**Q.** `CC1(C)C(C=C(Cl)Cl)C1C(=O)OC(C#N)c1ccc(F)c(Oc2ccccc2)c1` (stereo not drawn) was tested. Which AC50 did it give?
**A.** 10.9 µM (active)

**Q.** Which AC50 does the source give for `COP(=S)(OC)Oc1ccc([N+](=O)[O-])cc1` here?
**A.** 27 µM (active)

**Q.** What about the outcome of the same molecule?
**A.** inactive
